Records with an inconclusive call do not appear. The source made the active and inactive calls. Rule for the calls: active = hit-call score of the fitted dose curve at least 0.9, where 1 is the maximum; inconclusive = response in the unintended direction; inactive = score below 0.9.
Key:
[1] = tested on: Thyroperoxidase (TPO), gene 445522; assay: CCTE_Simmons_GUA_TPO: CCTE's Guaiacol Assay for Thyroperoxidase (TPO) Inhibition, Simmons Lab (AID 2283750)
Outline: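 Porcine thyroid microsomes (25 ug) in 200mM potassium phosphate, preincubated 30 s at 37C with compound (8 concentrations, 5 nM–87.5 uM) and 35mM guaiacol; 1mM H2O2 starts reaction. Absorbance change at 450nm over first 80 s; loss of signal versus DMSO, three replicates.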

[2] = ArunA_NOG_NeuriteLength: ArunA Biomedical's Neurite Outgrowth (NOG) Assay for Neurite Length (AID 2283757)
Outline: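 Total neurite length per neuron, from traced βIII-tubulin-labelled processes longer than 10 um on viable Hoechst-gated cells, was scored as decrease from DMSO. Cells were hESC (H9)-derived neurons given 48 h chemical exposure immediately after seeding.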

[3] = ArunA_NOG_NeuritesPerNeuron: ArunA Biomedical's Neurite Outgrowth (NOG) Assay for Neurites Per Neuron (AID 2283758)
Outline: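 Differentiated human H9-derived neurons exposed to chemicals for 48 h from seeding, then stained with Hoechst and βIII-tubulin/DyLight 488. Automated imaging counted neurites (processes >10 um) per valid neuron; loss of signal versus DMSO scored.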

[4] = tested on: chicken Androgen Receptor (AR), gene 422165; assay: ATG_chAR_XSP1: Attagene TRANS-FACTORIAL Multi-Species (XSP1) HepG2 Assay for chicken Androgen Receptor (AR) (AID 2283768)
Outline: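 Reporter mRNA read by RT-PCR with fluorescent labelling and capillary electrophoresis 24 h after chemical dosing of transiently transfected HepG2 cells. Chicken AR-Gal4 chimera, partially stimulated with 3 nM 6-alpha-fluorotestosterone; activity fitted upward relative to DMSO.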

[5] = tested on: zebrafish Androgen Receptor (AR), gene 100005148; assay: ATG_zfAR_XSP1: Attagene TRANS-FACTORIAL Multi-Species (XSP1) HepG2 Assay for zebrafish Androgen Receptor (AR) (AID 2283771)
Outline: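 Gain-of-signal versus DMSO was measured as reporter transcripts quantified by RT-PCR, fluorescent labelling and capillary electrophoresis after 24 h chemical exposure. The cells were HepG2 expressing a chimeric zebrafish AR-GAL4, co-stimulated with 3 nM 6-alpha-fluorotestosterone.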

CCOC(=O)CC(SP(=O)(OC)OC)C(=O)OCC (centres undefined)
outcome [1]: inactive

COP(=O)(NC(C)=O)SC (centres undefined)
outcome [1]: inactive

CC1=NNC(=O)N(/N=C/c2cccnc2)C1
AC50 [2]: 73.8 µM (active)
AC50 [3]: 65 µM (active)

CN(C)[C@@H]1C(=O)C(C(N)=O)=C(O)[C@@]2(O)C(=O)C3=C(O)c4c(O)cccc4[C@@](C)(O)[C@H]3[C@H](O)[C@@H]12
AC50 [2]: 78.6 µM (active)
AC50 [3]: 83.4 µM (active)

C#CC(C)(C)NC(=O)c1cc(Cl)cc(Cl)c1
AC50 [4]: 26.4 µM (active)

CCCOCC(=Nc1ccc(Cl)cc1C(F)(F)F)n1ccnc1
outcome [5]: inactive

CCc1cccc(C)c1N(C(=O)CCl)C(C)COC (centres undefined)
outcome [5]: inactive
